Compound activity: PubChem, The Scripps Research Institute Molecular Screening Center
TTR transcr act: TTR transcription activation, primary screen; SH-SY5Y TTR promoter Gaussia luciferase, luminescence; 100% = recombinant luciferase protein wells; activation, % at 16.7 µM; actives 1.3% (n = 92,000);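 active = activation above the mean of all tested compounds plus 3 SD, cut at about 9.5% in these data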;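 note: cells exposed to compounds for one day before reading; 0% = median of all test compound wells on the plate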
HuH7 TTR inh: decreases TTR transcription in HuH7 cells in activator counter-screen; HuH7 TTR promoter-Gaussia luciferase reporter, luminescence; actives 4% (n = 1,100); shares compounds with TTR transcr act; inhibition, % at 16.7 µM; AID 1117279;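 active = average inhibition above the solvent-only control wells' mean plus 3 SD, cut at about 15% in these data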;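 note: 0% = cells with DMSO only and 100% = cells with inhibitor control FD; inhibitors lower well luminescence so higher value means more inhibition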
TTR act confirm: confirmation of human transthyretin transcription activators | shares compounds with TTR transcr act | SHSY5Y TTR promoter Gaussia luciferase, luminescence; 100% = purified Lucia enzyme wells, no cells | 1,100 tested, under 10 active | activation, % at 16.7 µM;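 active = mean activation above a set limit taken from the earlier primary screen, cut at about 11% in these data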;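 note: 0% = DMSO-treated cells and 100% = recombinant Lucia luciferase without cells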
An asterisk follows results filed as active. Many of the other results were omitted from the sample, so hits are more common in it than they were.

SMILES	TTR transcr act	others
CCC(CC)C(=O)Nc1nnc(SCC(=O)NC(C)(C)C)s1	0
COc1cc(CCC(=O)OCC(=O)Nc2c(C)cc(C)cc2C)cc(OC)c1OC	2
NC(=NCCc1ccccc1)NS(=O)(=O)c1cccs1	19*	HuH7 TTR inh=-8;TTR act confirm=0
CCCCCCC(=O)Nc1ccc(Br)cn1	0
CN(C)c1ccc(Cn2c(=O)n(Cc3ccc(C(=O)NCC4COC4)cc3)c(=O)c3ccccc32)cc1	-1
O=S1(=O)c2ccc(N3CCC[C@H]3CO)cc2OCCCN1C1CC1	1
O=C(CCCN1C(=O)c2ccccc2C1=O)NCc1ccc(F)cc1	0
CCN1CCN(Cc2ccc(NC(=O)c3ccc(C)c(NC(=O)c4cc(-c5ccc(Br)cc5)n[nH]4)c3)cc2C(F)(F)F)CC1	-4
COc1ccc(NC(=O)CSCc2ccc(C#N)cc2)c(OC)c1	2
COc1ccc([N+](=O)[O-])c(OC)c1C(=O)NC(=O)Nc1c(F)cc(F)cc1F	126*	HuH7 TTR inh=-7;TTR act confirm=0
CCCc1nc2sc3c(c2c(=O)[nH]1)CCCC3	-1
COc1ccc(OC)c(N(CC(=O)Nc2ccccc2F)S(=O)(=O)c2ccccc2)c1	-2
O=C(OCc1cn(Cc2ccc(Cl)cc2)nn1)N1CCOCC1	1
O=C(NCC(c1cccs1)N1CCOCC1)c1cc2ccccc2oc1=O (centres undefined)	-3
Cc1cccnc1NC(=S)NC(=O)/C=C/c1ccco1	12*	HuH7 TTR inh=0;TTR act confirm=0
O=c1cnnc(SCc2ccc([N+](=O)[O-])cc2)[nH]1	0
O=C(c1ccc(F)cc1)C1CCN(c2ncnc3sccc23)CC1	-5
O=C(c1ccccc1)c1nc2ccccc2n(CCCn2c(=O)c(C(=O)c3ccccc3)nc3ccccc32)c1=O	-2
C[C@@H]1CN([C@@H](C)CO)C(=O)c2cccc(NS(C)(=O)=O)c2O[C@H]1CN(C)Cc1ccc(C(=O)O)cc1	5
CCc1c2c3n4c1CCC[C@@H]4C[C@@H]3O[Si](C(C)C)(C(C)C)OC(C)C2=O (some centres undefined)	-2
COc1cc(C(O)P(=O)(OCCC(C)C)c2ccc(N(C)C)cc2)cc(OC)c1OC (centres undefined)	0
Cc1ccc(NC(=O)Cn2c([N+](=O)[O-])cnc2C)cc1Cl	-1
c1ccc(-c2nc3ccccn3c2-c2ccccc2)cc1	-1
CCCCCn1nnnc1C1(C)CCCCC(=O)N1Cc1ccco1 (centres undefined)	1
O=c1ccn([C@@H]2O[C@H](CNCc3ccc(-n4cccn4)cc3)[C@@H](O)[C@H]2O)c(=O)[nH]1	-1
SMILES	TTR transcr act	others
O=C(Nc1ccnn1C1CCN(Cc2cccc(OCCO)c2)CC1)C1CCOC1 (centres undefined)	3
COc1ccc(C(=O)CSc2ncnc3nc[nH]c23)cc1	-1
O=C(CO/N=C/c1c(Cl)cccc1Cl)NNC(=O)c1ccc(Cl)cc1	11*	HuH7 TTR inh=-16;TTR act confirm=0
Cc1ccc(F)cc1CNC(=O)C1CCC(=O)N(CCc2ccccc2)C1 (centres undefined)	0
COC(=O)c1ccccc1NC(=O)NC1CCCCC1	-3
O=C(COC(=O)c1cc(=O)[nH]c2ccccc12)NC1CCCCC1	12*	HuH7 TTR inh=-11;TTR act confirm=0
CC1CN(Cc2ccccc2)c2nc3c(c(=O)n(CC(N)=O)c(=O)n3C)n2C1 (centres undefined)	13*	HuH7 TTR inh=19*;TTR act confirm=-1
CN(CCc1ccccc1)C(=O)c1cccc(NC(=O)Cc2cccc(NC(=O)C3CCN(C(=O)C4CCCCC4)CC3)c2)c1	-2
COc1cccc(C(=O)Nc2nnc(S(=O)(=O)N(C)Cc3ccccc3)s2)c1	-3
COC(=O)[C@@H]1[C@H](O[Si](C)(C)C(C)(C)C)[C@H]2O[C@H]2C[C@H]1S(=O)(=O)c1ccccc1	-1
Cc1ccc(OCc2cc(C(=O)N3CCCC3)no2)cn1	-1
CCOc1ccc(CCNC(=O)c2ccccn2)cc1OCC	0
CCCc1cc(=O)[nH]c(Nc2ccc(O)cc2)n1	19*	HuH7 TTR inh=0;TTR act confirm=1
CC1(C)Oc2ccc3ccc(=O)oc3c2-c2cn[nH]c21	10*	HuH7 TTR inh=6;TTR act confirm=0
O=C(Nc1ccccc1N1CCOCC1)c1ccc2ccccc2c1	-1
CNC(=S)N/N=C/c1c(C(=O)OC)cnn1-c1ccc(Cl)cc1	-1
C/C(=N\Nc1nc2ccccc2s1)c1ccc2c(c1)OCO2	11*	HuH7 TTR inh=11;TTR act confirm=1
CC(C)(C)C1=Nn2c(nnc2C2CCCCC2)SC1	2
COc1ccc(C(=O)Nc2cccc(-c3cc4ccccc4oc3=O)c2)cc1[N+](=O)[O-]	-2
Nc1nonc1C(=O)NCCNc1ccc([N+](=O)[O-])cc1	0
CN(C)c1cc(Nc2ccc(O)cc2)c([N+](=O)[O-])c2nonc12	6
COC(=O)[C@]12C[C@H](CC(=O)N3CCN(C(=O)c4ccco4)CC3)C(=O)N(Cc3ccc(Cl)cc3Cl)C1=C[C@H](C(C)C)O[C@@H]2C1CC1	2
CCOC1=C2CN(S(=O)(=O)c3ccc(C)cc3)[C@H](c3ccccc3)C[C@@H]2N(S(C)(=O)=O)[C@H](c2ccccc2)C1	-1
Cc1nonc1OC(C)CNCCNc1ccc([N+](=O)[O-])cc1 (centres undefined)	11*	HuH7 TTR inh=-20;TTR act confirm=1
CCn1c(=O)cc(SCC(=O)N2CCN(Cc3ccc4c(c3)OCO4)CC2)c2ccccc21	1
SMILES	TTR transcr act	others
CCNC(=O)COC(=O)c1cc(=O)[nH]c2ccccc12	0
CSc1nc(NCC(C)C)nc(N2CCOCC2)n1	15*	HuH7 TTR inh=-3;TTR act confirm=0
Cc1csc(C(=O)NN)c1N(C)C	-3
O=C(CN1C(=O)NC(CCc2ccccc2)C1=O)N1CCCCCC1 (centres undefined)	1
Cc1ccc(CCNC(=O)CN(C)S(=O)(=O)c2ccc3c(c2)c(=O)n(C)c(=O)n3C)cc1	0
Cc1nc2sc(C(c3cccc(F)c3)N3CCCCC3)c(O)n2n1 (centres undefined)	10*	HuH7 TTR inh=-3;TTR act confirm=0
CN1C2=NC(c3ccc4ccccc4c3)CC(=O)N2/C(=C\c2ccccc2)C1c1ccccc1C(F)(F)F (centres undefined)	1
O=C(CCCc1ccccc1)N1CCN(C2CCCCC2)CC1	1
COC(CNC(=O)C(=O)Nc1cc2c3c(c1)CCN3C(=O)CC2)OC	0
CCOC(=O)c1c(NC(=O)CN2C(=O)NC(C)(c3ccccc3)C2=O)sc(C)c1C (centres undefined)	3
CCCCNCC#CCOc1cc(C)ccc1C(C)C	-2
C=CCn1c(C)cc(C(=O)CSc2nc(N)cc(N)n2)c1C	2
COc1ccc(Oc2nc(-c3ccccc3)ncc2S(=O)(=O)c2ccccc2)cc1	6
CCCc1cc(=O)[nH]c(SCC(=O)NC2CCCCC2)n1	0
COc1ccc(CCN=C(N)NS(=O)(=O)c2cccs2)cc1	3
O=C(CN1CCc2ccccc2C1)Nc1ccc(F)cc1	2
Cc1ccc(OCCn2c(CCNC(=O)C3CCCCCC3)nc3ccccc32)cc1	4
CCCCC(=O)N(Cc1nc2sc(C)c(C)c2c(=O)[nH]1)C1CCCC1	-1
